# Source: PubChem BioAssay AID932 (The Scripps Research Institute Molecular Screening Center, 2007)
# Out of some 200,000 compounds screened, about 5,100 (2.5%) were called active.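 Rule for the calls: active = activation above the screen-wide mean activation plus 3 SD (cut at about 130% in these data); inactive = the rest.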 The entries come from a sample that favours actives as a whole.
# Assay: STAT1 signaling activators, primary screen, cell-based, HTS, luciferase reporter (AID 932);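 note: raw ratio to IFN-gamma control signal so 100% means no change and 0% no light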
# Details: NIH 3T3 STAT1-luciferase reporter, IFN-gamma, luminescence; at 5.5 µM; stronger effect = higher value; 100% = IFN-gamma alone, no compound
row,Structure (SMILES),activation (% of control)
1,CCOC(=O)N1CCN(C(=O)C2CCN(Cc3ccc(OC)cc3OC)CC2)CC1,94.7% (inactive)
2,COC(=O)CSc1ccc2nnc(CCNS(=O)(=O)c3ccc(C)cc3)n2n1,96.4% (inactive)
3,Cc1cccc(-c2noc(-c3ccc(F)cc3)n2)c1,152% (active)
4,CCOc1ccc(C(=O)NC2CCN(CC(=O)NCc3cccs3)CC2)cc1,105% (inactive)
5,CCOc1ccc(CCN2C(=O)c3cccnc3C2=O)cc1OCC,96.9% (inactive)
6,CC(=O)c1sc(NC(=O)CCCOc2ccccc2C)nc1C,105% (inactive)
7,COC(=O)c1ccc(NCC(=O)N2CCCCCC2)cc1,114% (inactive)
8,CSc1ncccc1C(=O)Nc1nc2ccc(F)cc2s1,123% (inactive)
9,CC(C)(C)C(=O)CSc1nc2ccccc2o1,150% (active)
10,Cc1cccc(CSc2nnc(NC(=O)CSc3nnc(C)s3)s2)c1,107% (inactive)
11,O=C(NCc1cccs1)c1cc(-c2ccccn2)nc2ccc(Br)cc12,106% (inactive)
12,Cc1ccc(S(=O)(=O)NCCc2nnc3ccc(SCc4cccnc4)nn23)cc1,99% (inactive)
13,O=C(Nc1nc(-c2cccnc2)cs1)c1ccccc1F,141% (active)
14,CCOC(=O)c1cc(-c2ccc(F)cc2)n(CC(=O)NCc2ccccn2)c1C,96.2% (inactive)
15,CCC(=O)NC(=S)Nc1ccc(NC(=O)c2ccco2)c(Cl)c1,109% (inactive)
16,Cc1ccc(N(Cc2cc3ccccc3[nH]c2=O)C(=O)c2cccs2)cc1,91.2% (inactive)
17,COc1ccccc1NC(=O)C1=C(C)NC(=O)NC1c1ccc(C)s1 (stereo unspecified),99.8% (inactive)
18,Oc1ccc(-c2csc(Nc3cccnc3)n2)cc1,110% (inactive)
19,Cc1c(/C=N/N2C(=O)C3C4C=CC(C4)C3C2=O)c2ccccc2n1C (stereo unspecified),90.4% (inactive)
20,Cc1cc(O)ccc1-c1cnc2ccccc2n1,108% (inactive)
21,CC(=O)Nc1ccc(Nc2c3ccccc3nc3ccccc23)cc1,137% (active)
22,CCc1ccc(NC2Nc3cc(C)nn3S2)cc1 (stereo unspecified),171% (active)

row,Structure (SMILES),activation (% of control)
1,O=S(=O)(ON(c1ccccc1)S(=O)(=O)c1ccccc1)c1ccccc1,105% (inactive)
2,O=C(Oc1ccc([N+](=O)[O-])cc1)c1ccc2ccccc2n1,94.7% (inactive)
3,CCC(C)N(C(=O)COC(=O)C1C(C(=O)OC)=C(C)NC(C)=C1C(=O)OC)C1CCS(=O)(=O)C1 (stereo unspecified),102% (inactive)
4,CSc1ccc(/C=N/NC(=O)c2cccc(Cl)c2)cc1,150% (active)
5,COc1cc(CNc2ncn[nH]2)ccc1OCc1ccccc1C,131% (active)
6,Cc1ccnc(NC(=O)c2ccc(NC(=O)c3ccco3)cc2)c1,129% (active)
7,CCCCOc1ccc(-c2nnc(-c3ccco3)o2)cc1,130% (active)
8,O=C(C(=O)N1CCc2ccccc2C1)c1c[nH]c2ccccc12,105% (inactive)
9,CCN(CC)C(=O)C(=O)Nc1cccc(Br)c1,129% (active)
10,CC(C)(C)OC(=O)N/N=C/c1ccc(C(=O)O)cc1,104% (inactive)
11,CCC(NC(=O)c1ccccc1NC(=O)c1ccccc1)C(=O)NNC(=O)CSc1nc2ccccc2o1 (stereo unspecified),94% (inactive)
12,CCCOc1ccc(C(=O)NCCc2ccccc2)cc1,76.1% (inactive)
13,Cc1c(C(N)=O)sc2ncn(CCOc3ccccc3)c(=O)c12,116% (inactive)
14,CCOC(=O)C(C)n1cnc2sc(C)c(C)c2c1=O (stereo unspecified),105% (inactive)
15,OC1CCCN(c2ncnc3c2nnn3Cc2c(F)cccc2Cl)C1 (stereo unspecified),102% (inactive)
16,Cc1c(Cl)cccc1NC(=S)N(Cc1ccccc1)Cc1cccnc1,94.9% (inactive)
17,CC(=O)c1sc(NC(=O)C2=NN(c3ccccc3)C(=O)CC2)nc1C,98.2% (inactive)
18,COc1cccc(-c2nc3cc(C)ccc3o2)c1,106% (inactive)
19,COCCCNC(=S)N1CCCC(c2nc3cc(C)c(C)cc3[nH]2)C1 (stereo unspecified),140% (active)
20,Cc1ccc(NC(=S)NCc2ccccc2Cl)c(C)c1,96.8% (inactive)
21,O=C1NC(c2cccc(Cl)c2)Nc2ccccc21 (stereo unspecified),107% (inactive)
22,Cc1ccc([N+](=O)[O-])c(OCCCNCC(C)O)c1 (stereo unspecified),101% (inactive)

row,Structure (SMILES),activation (% of control)
1,CN(C)CCCCCN(C)Cc1cc2ccccc2o1,91.6% (inactive)
2,CCOC(=O)c1ccc(-c2ccc(C(=O)Nc3cccnc3)o2)cc1,132% (active)
3,COCc1c(C(=O)OCc2c(C)noc2C)oc2ccccc12,100% (inactive)
4,CCN1CCN(C(=O)CCN2C(=O)c3ccccc3C2=O)CC1,96.8% (inactive)
5,Cc1cc(C)n(-c2nnc(N3CCN(c4ccccc4)CC3)nn2)n1,104% (inactive)
6,CC(=O)Nc1ccc(S(=O)(=O)Nc2nccc(/C=C/c3ccccc3F)n2)cc1,98.1% (inactive)
7,CN(Cc1ccccc1)C(=O)CCc1ccccc1,104% (inactive)
8,O=C(Cn1c(-c2ccccn2)nc2ccccc21)NCCN1CCOCC1,101% (inactive)
9,CCc1ccccc1NC(=O)CSc1nnc(-c2ccncc2)o1,99.3% (inactive)
10,CC(C)C(=O)Nc1cccc(C(=O)Nc2ccc3c(c2)OCO3)c1,120% (inactive)
11,Cc1cc(/C=C2/C(=N)N3C(=NC2=O)SN=C3S(C)(=O)=O)c(C)n1-c1ccccc1,107% (inactive)
12,N#Cc1ccccc1NC(=O)c1cccc(COc2ccc(Cl)cc2Cl)c1,132% (active)
13,CCOC(=O)c1ccccc1N1C(=O)C2Sc3[nH]c(=O)sc3C(/C=C/c3ccccc3)C2C1=O (stereo unspecified),114% (inactive)
14,CC1CCN(C(=S)c2ccc(-c3ccc(Cl)cc3Cl)o2)CC1,85.7% (inactive)
15,C=C(C)CSc1nc(N)c2c3c(sc2n1)CCC3,135% (active)
16,CN(C)c1ccnc(Nc2ccc(F)cc2)c1C#N,98.2% (inactive)
17,O=C(Nc1cccc(F)c1)c1coc(=O)c(Br)c1,89.3% (inactive)
18,Cc1ccc(-c2cn3cc([N+](=O)[O-])ccc3n2)cc1,133% (active)
19,COC(=O)c1ccc(NCC(=O)c2ccccc2)cc1,133% (active)
20,COc1ccc(-c2nnc3ccc(SCc4ccccc4)nn23)cc1,96.5% (inactive)
21,COc1cc(SC)ccc1C(=O)Nc1cc(C)ccn1,102% (inactive)
22,COc1ccc(OC)c(Nc2nc(-c3ccc(O)c(O)c3)cs2)c1,102% (inactive)
